Test results: the supplement of paper PMC13380429
Where a name gives a salt, the structure may show the parent alone. A number with no mark means an inactive call.

test system: Vero E6 infected with SARS-CoV-2; experiment: SARS-CoV-2 infection rate relative to infected DMSO; higher = more infection, active = 60 or less; settings: 24 h

| SMILES | SARS-CoV-2 infection rate |
| --- | --- |
| CCN(c1ccccc1)c1cc(=NC)n(C)c(C)n1 (10 µM) | 94% |
| CC1=C(CCC(=O)O)c2cc3[nH]c(cc4nc(cc5[nH]c(cc1n2)c(C)c5C(C)O)C(C)=C4C(C)O)c(C)c3CCC(=O)O (centres undefined) [hematoporphyrin] (10 µM) | 116% |
| N[C@@H](Cc1cc(CP(=O)(O)O)cc(-c2ccccc2Cl)c1)C(=O)O (10 µM) | 97.5% |
| CO[C@H]1C[C@H](O[C@@H]2/C(C)=C/C[C@@H]3C[C@@H](C[C@]4(CC[C@H](C)[C@@H](C5CCCCC5)O4)O3)OC(=O)[C@@H]3C=C(C)/C(=N/O)[C@H]4OC/C(=C\C=C\[C@@H]2C)[C@]43O)O[C@@H](C)[C@@H]1O [selamectin] (10 µM) | 71% |
| CC(C(=O)O)c1ccc2c(c1)Cc1cccnc1O2 (centres undefined) [pranoprofen] (10 µM) | 122% |
| COc1c(C)c2c(c(O)c1C/C=C(\C)CCC(=O)O)C(=O)OC2 [mycophenolic-acid] (10 µM) | 114% |
| O=C1Nc2cc(Cl)c(Cl)cc2N2CCNC[C@H]12 (10 µM) | 108% |
| N=C(Nc1ccccc1)Nc1ccccc1 [diphenylguanidine] (10 µM) | 98% |
| OC[C@H]1O[C@@H](OCCc2ccc(O)cc2)[C@H](O)[C@@H](O)[C@@H]1O [salidroside] (10 µM) | 116% |
| CC[C@H]1CN2CCc3cc(OC)c(OC)cc3[C@@H]2C[C@@H]1C[C@H]1NCCc2cc(OC)c(OC)cc21 [emetine] (0.833333 µM) | 108% |
| N#Cc1nn(-c2c(Cl)cc(C(F)(F)F)cc2Cl)c(N)c1[S+]([O-])C(F)(F)F (centres undefined) [fipronil] (10 µM) | 102% |
| Cc1c(F)cc(C(=O)NC2CC2)cc1-c1c(F)cn2c(C(C)(C)C)nnc2c1F (10 µM) | 108% |
| CC(=O)Nc1ccc(S(=O)(=O)Nc2ccc([N+](=O)[O-])cc2)cc1 [sulfanitran] (10 µM) | 108% |
| Cn1ncc(Cl)c1-c1cc(C(=O)N[C@H](CN)Cc2ccc(F)c(F)c2)oc1Cl [uprosertib] (10 µM) | 96.5% |
| CCOC(=O)Nc1ccc2c(c1)N(C(=O)CCN(CC)CC)c1ccccc1S2 [ethacizin] (10 µM) | 112% |
| C[C@@H](Oc1cc(-n2cnc3ccc(CN4CCN(C)CC4)cc32)sc1C(N)=O)c1ccccc1C(F)(F)F (0.833333 µM) | 94% |
| CC1=C(C(=O)O)N2C(=O)[C@@H](NC(=O)[C@H](N)C3=CCC=CC3)[C@H]2SC1 [cephradine] (10 µM) | 106% |
| CC[C@@H](c1cccc(O)c1)[C@@H](C)CN(C)C [Tapentadol (hydrochloride)] (10 µM) | 108% |
| C/C(=N\c1ccccc1N)c1c(C)cc(=O)n(O)c1O (10 µM) | 107% |
| N#Cc1ccccc1-c1cc(-c2ccccn2)cn(-c2ccccc2)c1=O [Perampanel] (10 µM) | 90.5% |
| CC(C)Cn1cnc2c(N)nc3ccccc3c21 [imiquimod] (10 µM) | 106% |
| Cc1c(C2CCN(CCc3ccccc3)CC2)noc1-c1ccc(Cl)cc1 (10 µM) | 84% |
| CCc1c2c(nc3ccc(O)cc13)-c1cc3c(c(=O)n1C2)COC(=O)[C@]3(O)CC (0.833333 µM) | 116% |
| N#CC(c1ccc(Cl)cc1)c1c(Cl)cc(-n2ncc(=O)[nH]c2=O)cc1Cl (centres undefined) [diclazuril] (10 µM) | 93% |
| CC[C@@H]([C@H](C)O)n1ncn(-c2ccc(N3CCN(c4ccc(OC[C@@H]5CO[C@@](Cn6cncn6)(c6ccc(F)cc6F)C5)cc4)CC3)cc2)c1=O [posaconazole] (0.833333 µM) | 102% |
| CNC(=O)c1cc(Oc2ccc(NC(=O)Nc3cc(C(C)(C)C)nn3-c3ccc4ncccc4c3)c(F)c2)ccn1 [rebastinib] (0.833333 µM) | 106% |
| CCOC(=O)N1CCC(=C2c3ccc(Cl)cc3CCc3cccnc32)CC1 [loratadine] (10 µM) | 90% |
| O=C(c1cc2ccccc2o1)N1CCN(Cc2ccccc2)CC1 [befuraline] (10 µM) | 106% |
| CN(C)c1nc(N)c(C(=O)Nc2cccnc2)nc1Cl (10 µM) | 79% |
